Measured values: the supplement of paper PMC4466140

B1: unnamed (peptide)
chain: KTKQQKPAIPQKKSF

These binders were tested against AgAbp1 (assay: SPOT peptide array binding signal intensity (averaged, normalized) (arbitrary units (background-subtracted, floor 0; scale differs between SH3 domains)); higher = stronger binding of the SH3 domain to the peptide).
Protocol: (§1)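 GST-tagged SH3 domains from S. cerevisiae (Sc), A. gossypii (Ag), C. albicans (Ca) and S. pombe (Sp) were incubated at 10 ug/ml overnight at 4 C on cellulose SPOT membranes carrying 292 synthetic 15-mer peptides mined from the S. cerevisiae proteome (cysteines replaced by serines). Binding was detected with anti-GST antibody, HRP secondary and chemiluminescence, quantified with Genespotter, and reported as normalized spot intensities averaged over biological replicates.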

Binder | SPOT peptide array binding signal intensity
B1 | 2190

The binders below were run against AgBbc1 in the same assay as above.
Protocol: as §1

Binder | SPOT peptide array binding signal intensity
B1 | 16.5

These binders were tested against AgBem1-D1 in the same assay as above.
Protocol: as §1

Binder | SPOT peptide array binding signal intensity
B1 | 7

Each binder was assayed against AgBzz1-D1 in the same assay as above.
Protocol: as §1

Binder | SPOT peptide array binding signal intensity
B1 | 73

Each binder was assayed against AgBzz1-D2 in the same assay as above.
Protocol: as §1

Binder | SPOT peptide array binding signal intensity
B1 | 21

The binders below were run against AgCyk3 in the same assay as above.
Protocol: as §1

Binder | SPOT peptide array binding signal intensity
B1 | ≤ 0

The binders below were run against AgFus1 in the same assay as above.
Protocol: as §1

Binder | SPOT peptide array binding signal intensity
B1 | ≤ 0

These binders were tested against AgHof1 in the same assay as above.
Protocol: as §1

Binder | SPOT peptide array binding signal intensity
B1 | 35.5

What follows are binders tested against AgHse1 in the same assay as above.
Protocol: as §1

Binder | SPOT peptide array binding signal intensity
B1 | ≤ 0

Each binder was assayed against AgLsb1 in the same assay as above.
Protocol: as §1

Binder | SPOT peptide array binding signal intensity
B1 | ≤ 0

Each binder was assayed against AgLsb4 in the same assay as above.
Protocol: as §1

Binder | SPOT peptide array binding signal intensity
B1 | 1.5

The binders below were run against AgMyo5 in the same assay as above.
Protocol: as §1

Binder | SPOT peptide array binding signal intensity
B1 | 4

The binders below were run against AgNbp2 in the same assay as above.
Protocol: as §1

Binder | SPOT peptide array binding signal intensity
B1 | 14

Each binder was assayed against AgRvs167 in the same assay as above.
Protocol: as §1

Binder | SPOT peptide array binding signal intensity
B1 | 0.333

These binders were tested against AgSho1 in the same assay as above.
Protocol: as §1

Binder | SPOT peptide array binding signal intensity
B1 | ≤ 0

The binders below were run against AgSla1-D1-D2 in the same assay as above.
Protocol: as §1

Binder | SPOT peptide array binding signal intensity
B1 | 17

These binders were tested against AgSla1-D3 in the same assay as above.
Protocol: as §1

Binder | SPOT peptide array binding signal intensity
B1 | 19.5

The binders below were run against CaAbp1-D1 in the same assay as above.
Protocol: as §1

Binder | SPOT peptide array binding signal intensity
B1 | 4040

What follows are binders tested against CaAbp1-D2 in the same assay as above.
Protocol: as §1

Binder | SPOT peptide array binding signal intensity
B1 | 6440

Each binder was assayed against CaBbc1 in the same assay as above.
Protocol: as §1

Binder | SPOT peptide array binding signal intensity
B1 | 149

The binders below were run against CaBem1-D1 in the same assay as above.
Protocol: as §1

Binder | SPOT peptide array binding signal intensity
B1 | 3

Each binder was assayed against CaBzz1-D1 in the same assay as above.
Protocol: as §1

Binder | SPOT peptide array binding signal intensity
B1 | 742

These binders were tested against CaBzz1-D2 in the same assay as above.
Protocol: as §1

Binder | SPOT peptide array binding signal intensity
B1 | 584

Each binder was assayed against CaCyk3 in the same assay as above.
Protocol: as §1

Binder | SPOT peptide array binding signal intensity
B1 | 2

These binders were tested against CaFus1 in the same assay as above.
Protocol: as §1

Binder | SPOT peptide array binding signal intensity
B1 | ≤ 0

These binders were tested against CaHof1 in the same assay as above.
Protocol: as §1

Binder | SPOT peptide array binding signal intensity
B1 | 2

Each binder was assayed against CaHse1 in the same assay as above.
Protocol: as §1

Binder | SPOT peptide array binding signal intensity
B1 | 1.75

What follows are binders tested against CaLsb1 in the same assay as above.
Protocol: as §1

Binder | SPOT peptide array binding signal intensity
B1 | ≤ 0

What follows are binders tested against CaLsb4 in the same assay as above.
Protocol: as §1

Binder | SPOT peptide array binding signal intensity
B1 | ≤ 0

These binders were tested against CaMyo5 in the same assay as above.
Protocol: as §1

Binder | SPOT peptide array binding signal intensity
B1 | 1.5

What follows are binders tested against CaNbp2 in the same assay as above.
Protocol: as §1

Binder | SPOT peptide array binding signal intensity
B1 | ≤ 0

These binders were tested against CaRvs167 in the same assay as above.
Protocol: as §1

Binder | SPOT peptide array binding signal intensity
B1 | 2.33

The binders below were run against CaRvs167-3 in the same assay as above.
Protocol: as §1

Binder | SPOT peptide array binding signal intensity
B1 | 1.5

These binders were tested against CaSho1 in the same assay as above.
Protocol: as §1

Binder | SPOT peptide array binding signal intensity
B1 | ≤ 0

The binders below were run against CaSla1-D1-D2 in the same assay as above.
Protocol: as §1

Binder | SPOT peptide array binding signal intensity
B1 | 1260

Each binder was assayed against CaSla1-D3 in the same assay as above.
Protocol: as §1

Binder | SPOT peptide array binding signal intensity
B1 | ≤ 0

These binders were tested against ScAbp1 in the same assay as above.
Protocol: as §1

Binder | SPOT peptide array binding signal intensity
B1 | 1480

These binders were tested against ScBbc1 in the same assay as above.
Protocol: as §1

Binder | SPOT peptide array binding signal intensity
B1 | 3

What follows are binders tested against ScBem1-D1 in the same assay as above.
Protocol: as §1

Binder | SPOT peptide array binding signal intensity
B1 | 15

These binders were tested against ScBzz1-D1 in the same assay as above.
Protocol: as §1

Binder | SPOT peptide array binding signal intensity
B1 | 37

Each binder was assayed against ScBzz1-D2 in the same assay as above.
Protocol: as §1

Binder | SPOT peptide array binding signal intensity
B1 | 19.5

The binders below were run against ScCyk3 in the same assay as above.
Protocol: as §1

Binder | SPOT peptide array binding signal intensity
B1 | ≤ 0

The binders below were run against ScFus1 in the same assay as above.
Protocol: as §1

Binder | SPOT peptide array binding signal intensity
B1 | ≤ 0

What follows are binders tested against ScHof1 in the same assay as above.
Protocol: as §1

Binder | SPOT peptide array binding signal intensity
B1 | 7.75

Each binder was assayed against ScHse1 in the same assay as above.
Protocol: as §1

Binder | SPOT peptide array binding signal intensity
B1 | 54.5

Each binder was assayed against ScLsb1 in the same assay as above.
Protocol: as §1

Binder | SPOT peptide array binding signal intensity
B1 | 4

What follows are binders tested against ScLsb2 in the same assay as above.
Protocol: as §1

Binder | SPOT peptide array binding signal intensity
B1 | ≤ 0

The binders below were run against ScLsb3 in the same assay as above.
Protocol: as §1

Binder | SPOT peptide array binding signal intensity
B1 | 328

Each binder was assayed against ScLsb4 in the same assay as above.
Protocol: as §1

Binder | SPOT peptide array binding signal intensity
B1 | ≤ 0

These binders were tested against ScMyo3 in the same assay as above.
Protocol: as §1

Binder | SPOT peptide array binding signal intensity
B1 | 19

These binders were tested against ScMyo5 in the same assay as above.
Protocol: as §1

Binder | SPOT peptide array binding signal intensity
B1 | 4.75

The binders below were run against ScNbp2 in the same assay as above.
Protocol: as §1

Binder | SPOT peptide array binding signal intensity
B1 | ≤ 0

What follows are binders tested against ScPex13 in the same assay as above.
Protocol: as §1

Binder | SPOT peptide array binding signal intensity
B1 | 0.75

Each binder was assayed against ScRvs167 in the same assay as above.
Protocol: as §1

Binder | SPOT peptide array binding signal intensity
B1 | 4.67

The binders below were run against ScSho1 in the same assay as above.
Protocol: as §1

Binder | SPOT peptide array binding signal intensity
B1 | 3

These binders were tested against ScSla1-D1-D2 in the same assay as above.
Protocol: as §1

Binder | SPOT peptide array binding signal intensity
B1 | 213

These binders were tested against ScSla1-D3 in the same assay as above.
Protocol: as §1

Binder | SPOT peptide array binding signal intensity
B1 | 7.25

Each binder was assayed against SpAbp1-D1 in the same assay as above.
Protocol: as §1

Binder | SPOT peptide array binding signal intensity
B1 | 1420

The binders below were run against SpBbc1 in the same assay as above.
Protocol: as §1

Binder | SPOT peptide array binding signal intensity
B1 | 2.5

These binders were tested against SpBzz1-D1 in the same assay as above.
Protocol: as §1

Binder | SPOT peptide array binding signal intensity
B1 | 256

Each binder was assayed against SpBzz1-D2 in the same assay as above.
Protocol: as §1

Binder | SPOT peptide array binding signal intensity
B1 | 2

These binders were tested against SpCyk3 in the same assay as above.
Protocol: as §1

Binder | SPOT peptide array binding signal intensity
B1 | ≤ 0

What follows are binders tested against SpHof1 in the same assay as above.
Protocol: as §1

Binder | SPOT peptide array binding signal intensity
B1 | 0.5

These binders were tested against SpHof1-2 in the same assay as above.
Protocol: as §1

Binder | SPOT peptide array binding signal intensity
B1 | 5.75

The binders below were run against SpHof1-3 in the same assay as above.
Protocol: as §1

Binder | SPOT peptide array binding signal intensity
B1 | 134

The binders below were run against SpHse1 in the same assay as above.
Protocol: as §1

Binder | SPOT peptide array binding signal intensity
B1 | 3.75

What follows are binders tested against SpLsb1 in the same assay as above.
Protocol: as §1

Binder | SPOT peptide array binding signal intensity
B1 | 5.5

These binders were tested against SpLsb4 in the same assay as above.
Protocol: as §1

Binder | SPOT peptide array binding signal intensity
B1 | 22.5

What follows are binders tested against SpMyo1 in the same assay as above.
Protocol: as §1

Binder | SPOT peptide array binding signal intensity
B1 | 5

What follows are binders tested against SpNbp2 in the same assay as above.
Protocol: as §1

Binder | SPOT peptide array binding signal intensity
B1 | ≤ 0

Each binder was assayed against SpPex13 in the same assay as above.
Protocol: as §1

Binder | SPOT peptide array binding signal intensity
B1 | ≤ 0

What follows are binders tested against SpRvs167 in the same assay as above.
Protocol: as §1

Binder | SPOT peptide array binding signal intensity
B1 | 1

These binders were tested against SpSla1-D1-D2 in the same assay as above.
Protocol: as §1

Binder | SPOT peptide array binding signal intensity
B1 | 3

The binders below were run against SpSla1-D3 in the same assay as above.
Protocol: as §1

Binder | SPOT peptide array binding signal intensity
B1 | 1
